The panel holds about 83,000 compounds, 20% with a hit somewhere; the sample as a whole holds those more often.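 The endpoint reported here, percent growth, reads 100 for growth as untreated, 0 for no net growth and -100 for all cells dead.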 A number with no mark means an inactive call. Activity calls are given as the source filed them. How the source made its calls: active means growth percent below 10; inactive means the rest.
What was measured:
Test in all cases: NCI-60 one-dose screen, 48 h (100 = growth as untreated, 0 = no growth, -100 = all killed)
SK-MEL-2 melanoma = details: 10 µM unless noted
EKVX NSCLC = details: 10 µM unless noted
SN12C renal = details: 10 µM unless noted
UO-31 renal = details: 10 µM unless noted
TK-10 renal = details: 10 µM unless noted
ACHN renal = details: 10 µM unless noted
CAKI-1 renal = details: 10 µM unless noted
A498 renal = details: 10 µM unless noted
CCRF-CEM leukemia = details: 10 µM unless noted
MOLT-4 leukemia = details: 10 µM unless noted
SR leukemia = details: 10 µM unless noted
RPMI-8226 leukemia = details: 10 µM unless noted
OVCAR-8 ovarian = details: 10 µM unless noted
OVCAR-5 ovarian = details: 10 µM unless noted
OVCAR-4 ovarian = details: 10 µM
SK-OV-3 ovarian = details: 10 µM unless noted
IGROV1 ovarian = details: 10 µM unless noted
OVCAR-3 ovarian = details: 10 µM unless noted
HS 578T breast = details: 10 µM unless noted
NCI/ADR-RES ovarian = details: 10 µM unless noted

Row | SMILES | growth (SK-MEL-2 melanoma) [%] | growth (EKVX NSCLC) | growth (SN12C renal) | growth (UO-31 renal) | growth (TK-10 renal) [%] | growth (ACHN renal) | growth (CAKI-1 renal) | growth (A498 renal) | growth (CCRF-CEM leukemia) | growth (MOLT-4 leukemia) | growth (SR leukemia) | growth (RPMI-8226 leukemia) | growth (OVCAR-8 ovarian) | growth (OVCAR-5 ovarian) | growth (OVCAR-4 ovarian) | growth (SK-OV-3 ovarian) [%] | growth (IGROV1 ovarian) | growth (OVCAR-3 ovarian) | growth (HS 578T breast) | growth (NCI/ADR-RES ovarian) [%]
1 | C=CCCCCCCCCC(=O)OC(C)C | 101 | 101% | 105% | 88.9% | 101 | 107% | 107% | 91.4% | 2.8% (active) | 95.2% | 89% | 99.7% | 104% | 99.2% | 112% | 102 | 109% | 105% | 93.9% | 102
2 | Cc1cc2c(C(C)C)c(O)c(O)c(C=NCc3ccoc3)c2c(O)c1-c1c(C)cc2c(C(C)C)c(O)c(O)c(C=NCc3ccco3)c2c1O | 45.4 | 23.6% | 40.5% | 36.2% | 45.8 | 25.3% | 54% | 80.1% | 21% | 14.5% | 13.9% | 33.5% | 30.2% | 68.9% | 31.2% | 54.4 | 46.5% | 25.9% | 45% | 44.4
3 | COc1ccc(C(=O)CCC(=O)O)cc1 | 102 | 78.7% | 89% | 71.7% | 105 | 100% | 98.4% | 104% | 48.6% | 86.2% | 99.7% | 87.3% | 71.4% | 88.3% | 64.8% | 115 | 96.8% | 79% | 105% | 83.6
4 | Cn1ncc2c(Nc3ccc(O)cc3)nc(Cl)nc21 | 106 | 87.8% | 96.8% | 84% | 102 | 88% | 92.9% | 111% | 92.1% | 94.2% | 75.3% | 79.4% | 104% | 105% | 105% | 105 | 92.9% | 117% | 102% | 97.3
5 | OC(c1ccc(Cl)cc1)(c1ccc(Cl)cc1)C(O)(c1ccc(Cl)cc1)c1ccc(Cl)cc1 | 68.4 | 49% | 29.8% | 25.7% | 29.1 | 61.8% | 46.8% | 64.4% | 32.8% | 22.7% | 25.9% | 30.8% | 56.8% | 71.7% | 44.8% | 35.9 | 19.6% | 40.7% | 68.6% | 48.5
6 | CSc1nc(=S)c2nc(SC)n(-c3ccccc3)c2[nH]1 | 83.1 | 105% | 96.7% | 83.9% | 96.9 | 102% | 90.9% | 86.6% | 82.5% | 107% | 104% | 90.7% | 100% | 104% | 104% | 96.4 | 101% | 105% | 92.3% | 101
7 | O=C(CSc1nccc(Nc2ccc(S(=O)(=O)Nc3ccccn3)cc2)n1)c1ccc(Cl)cc1 | 97.8 | 101% | 90.7% | 71.3% | 109 | 89.8% | 83% | 115% | -44.8% (active) | 81.4% | 75.5% | 71.3% | 84.2% | 111% | 80.2% | 95.4 | 77.9% | 95.8% | 89.1% | 103
8 | O=C(CCN1CCCCC1)c1ccc(Cl)cc1 | 104 | 101% | 111% | 96% | 103 | 110% | 95.2% | 79.5% | 93.6% | 108% | 112% | 85.8% | 113% | 102% | 105% | 103 | 107% | 106% | 108% | 114
9 | COc1ccc(NC(=O)Nc2ccc(-c3cccnc3)cc2N2CCC(CO)CC2)cc1 | 73.6 | 60% | 70.9% | 97.8% | 47.1 | 97.3% | 64.1% | 9.13% (active) | 95.4% | 93.2% | 95.2% | 54.4% | 79.1% | 49.6% | 73.8% | 71.7 | 110% | 40.2% | 62.6% | 64.4
10 | Cc1ccc(S(=O)(=O)Oc2ccc(Br)cc2Br)cc1 | 75.4 | 83.3% | 95.2% | 88.9% | 94.9 | 95.6% | 65% | 74.3% | 47.7% | 47.5% | 22% | 73.3% | 95.1% | 89.5% | 72.4% | 79.4 | 73.3% | 86.9% | 87.7% | 62.3
11 | C=CCCCCOc1ccccc1-c1cnc(OCCCCC=C)n1C | 46.1 | 85.2% | 91.1% | 69.3% | 75 | 84.5% | 54.9% | 51.1% | 80.9% | 91.4% | 30.7% | 80.8% | 83.9% | 95.2% | 97.9% | 75 | 62.9% | 51.3% | 66.4% | 30.4
12 | COc1cc(-c2nc(SCCC(C)C)nc(Nc3ccccc3)c2C#N)cc(OC)c1OC | 103 | 100% | 89.5% | 68.4% | 110 | 94% | 72.4% | 69.9% | 88.6% | 84.3% | 79.8% | 92.2% | 97.7% | 99.4% | 88.3% | 107 | 100% | 103% | -8.69% (active) | 95.5
13 | CCOC(=O)Nc1ccc2c(c1)/C(=N\NC(=S)NC)c1ccccc1-2 | 101 | 79.7% | 73.8% | 104% | 76.7 | 83.7% | 81.4% | 33.6% | 61.8% | 87.4% | 63.9% | 58.7% | 83% | 97.8% | 92.3% | 112 | 100% | 95.6% | 90.4% | 76.7
14 | CCn1cc(-c2ccnc(NCCNS(=O)(=O)c3ccc(Br)cc3)c2)c(-c2cccc(OC)c2)n1 | 90.8 | 77% | 77% | 45.6% | 83.2 | 82.6% | 66.1% | 66.2% | 43.2% | 34.8% | 42.2% | 25% | 63.5% | 97.6% | 55.3% | 76.6 | 60.8% | 78.3% | 78.5% | 73.9
15 | Cc1ccc2c(n1)C(=O)C(Cl)=C(Nc1ccc(N3CCN(C)CC3)cc1)C2=O | 68.4 | -81.8% (active) | -88.5% (active) | -97.4% (active) | 100 | -93.8% (active) | -100% (active) | 101% | -6.24% (active) | -25.6% (active) | -5.05% (active) | -32.6% (active) | -62.6% (active) | -7.55% (active) | -100% (active) | 89.9 | -83.5% (active) | -100% (active) | 58% | 27.6
16 | COc1cc(OC)cc(C(=O)Nc2cc(-c3cccnc3)nc(NCCCN3CCOCC3)n2)c1 | 84.1 | 103% | 86.4% | 53.6% | 95.5 | 103% | 101% | 83.3% | 90.8% | 82.3% | 57.9% | 79.1% | 91.8% | 100% | 117% | 93.9 | 97.4% | 105% | 69% | 95.4
